Bioassay records from PubChem BioAssay.
Pf apPOL inh: Pf-apPOL DNA polymerase inhibition. Recombinant Pf-apPOL, molecular beacon fluorescence, 1.5 h. inhibition, % at 10 µM. 210,000 tested, 0.25% active. AID 1794808
mHTT CaM bind: mHTT-calmodulin interaction abrogation; AlphaScreen His-mHTT/GST-CaM binding, luminescence; inhibition, % at 15 µM; 190,000 tested, 3.6% active; P42858
Hits are given with their value. This is one part of a sample in which hits are shown more often than they occur. Rule as the data show it: active = inhibition above about 50%; inactive = the rest.

What do the screens show for `COc1ccc(-n2c(SCC(=O)c3ccc(O)c(O)c3)nc3ccsc3c2=O)cc1`?
Pf apPOL inh: inactive; mHTT CaM bind: inactive

What do the screens show for `O=C(CCc1nnc(-c2ccc(F)cc2)[nH]c1=O)N1CCc2ccccc2C1`?
Pf apPOL inh: inactive; mHTT CaM bind: inactive

What do the screens show for `CCCn1c(=O)c(N2CCC(NC(=O)Nc3ccc(C)cc3)CC2)nc2ccccc21`?
Pf apPOL inh: inactive; mHTT CaM bind: inactive

How did COC(=O)Oc1ccc2c(=O)c(Oc3ccc(C)cc3)coc2c1 do in these assays?
Pf apPOL inh: inactive; mHTT CaM bind: 80

What do the screens show for `CCOc1ccc(-c2nc3s/c(=C\C4=Cc5ccccc5OC4)c(=O)n3n2)cc1`?
Pf apPOL inh: inactive; mHTT CaM bind: inactive

How did Cc1csc(NC(=O)CCCc2ccccc2)n1 do in these assays?
Pf apPOL inh: inactive; mHTT CaM bind: inactive

What do the screens show for `Cc1ccccc1N1C(=O)C2C3C=CC(C3)C2(C)C1=O` (stereo unspecified)?
Pf apPOL inh: inactive; mHTT CaM bind: inactive

How did Cc1[nH]nc(-c2ccc(O)c(C)c2O)c1Oc1ccc(F)cc1 do in these assays?
Pf apPOL inh: inactive; mHTT CaM bind: 55

What do the screens show for `O=C(O)c1cccc2c1NC(c1cccc(Br)c1)C1CC=CC21` (stereo unspecified)?
Pf apPOL inh: inactive; mHTT CaM bind: 92

What do the screens show for `CC1(C)CC(=O)C2=C(C1)N=C1c3ccccc3C(=O)C1C2c1cc([N+](=O)[O-])ccc1O` (stereo unspecified)?
Pf apPOL inh: inactive; mHTT CaM bind: 53

How did CC1=NOC(=O)/C1=C/c1ccc(OCc2ccccc2F)c(Cl)c1 do in these assays?
Pf apPOL inh: inactive; mHTT CaM bind: inactive

What do the screens show for `Cc1sc(NC(=O)CCS(=O)(=O)c2ccc(F)cc2)c(C#N)c1C`?
Pf apPOL inh: inactive; mHTT CaM bind: inactive

How did O=C(c1ccc(-c2nc(-c3cccc(F)c3)no2)cc1)N1CCOCC1 do in these assays?
Pf apPOL inh: inactive; mHTT CaM bind: inactive

What do the screens show for `CCC(C)Nc1nc(-c2ccccc2O)nc2ccccc12` (stereo unspecified)?
Pf apPOL inh: inactive; mHTT CaM bind: inactive

What do the screens show for `CN1CCc2cc(C(CNC(=O)COc3ccc(Cl)cc3)N3CCOCC3)ccc21` (stereo unspecified)?
Pf apPOL inh: inactive; mHTT CaM bind: inactive

What do the screens show for `CCc1ccc(CNC(=O)CC2CCN(C(=O)c3[nH]c(C)c(C)c3C)CC2)cc1`?
Pf apPOL inh: inactive; mHTT CaM bind: inactive

How did COCCn1cc2c3c(cccc31)CN(C(=O)Nc1cccc(Br)c1)CC2 do in these assays?
Pf apPOL inh: inactive; mHTT CaM bind: inactive

What do the screens show for `O=C(Nc1c[nH]c2ccccc12)N1CCN(c2cccc(C(F)(F)F)c2)CC1`?
Pf apPOL inh: inactive; mHTT CaM bind: 59.0

How did CC(C)(C)c1csc(NC(=O)c2ccc(N3CCOCC3)c([N+](=O)[O-])c2)n1 do in these assays?
Pf apPOL inh: inactive; mHTT CaM bind: 55

Results for COc1ccc(-c2noc(C3CCCN3C(=O)Nc3cc(OC)cc(OC)c3)n2)cc1 (stereo unspecified) ?
Pf apPOL inh: inactive; mHTT CaM bind: inactive

Results for Cc1cccc(-n2nc(C)c3sc(N4CCCN(C(=O)C5CCCCC5)CC4)nc32)c1 ?
Pf apPOL inh: inactive; mHTT CaM bind: 67.8

Results for COc1ccccc1NC(=O)Nc1nc(CC(=O)NCc2ccco2)cs1 ?
Pf apPOL inh: inactive; mHTT CaM bind: inactive

How did CCN1CCN(C(=O)C2CCN(c3nc4ccc(-c5ccsc5)nc4s3)CC2)CC1 do in these assays?
Pf apPOL inh: inactive; mHTT CaM bind: 67

What do the screens show for `CCCn1cc(C2=CCN(S(=O)(=O)c3ccc(NC(C)=O)cc3)CC2)c2cccnc21`?
Pf apPOL inh: inactive; mHTT CaM bind: inactive

What do the screens show for `COc1cccc2cc(-c3nc4ccccc4[nH]3)c(=N)oc12`?
Pf apPOL inh: 75; mHTT CaM bind: inactive

How did COc1ccc(NC(=O)c2cnn3c2NC(c2ccco2)CC3C(F)(F)F)cc1OC (stereo unspecified) do in these assays?
Pf apPOL inh: inactive; mHTT CaM bind: inactive

What do the screens show for `Cc1nnc2c(NC(=O)c3ccccn3)cccn12`?
Pf apPOL inh: inactive; mHTT CaM bind: inactive

Results for CN(C)c1ccc(/C=C/c2cc(C(F)(F)F)[nH]c(=O)n2)cc1 ?
Pf apPOL inh: inactive; mHTT CaM bind: inactive

Results for CCCCn1c(SC/C=C(\C)Cl)nc2c1c(=O)[nH]c(=O)n2C ?
Pf apPOL inh: inactive; mHTT CaM bind: inactive

Results for Cc1ccc(Nc2nc(-c3ccccn3)cs2)cc1 ?
Pf apPOL inh: inactive; mHTT CaM bind: 93.0

How did CC1=NN(C(=S)c2ccc(C)cc2)C(C)(O)C1CC(C)C (stereo unspecified) do in these assays?
mHTT CaM bind: 76

How did O=C(CN1C(=O)C2CCCN2C(=O)c2ccc(F)cc21)Nc1cc(F)cc(F)c1 (stereo unspecified) do in these assays?
Pf apPOL inh: inactive; mHTT CaM bind: inactive

How did O=C(Nc1cccnc1)c1ccc(Cl)cc1Cl do in these assays?
Pf apPOL inh: inactive; mHTT CaM bind: inactive

Results for COc1cc(O)c(C(CCN2CCCCC2)c2ccc(N(C)C)cc2)c(OC)c1 (stereo unspecified) ?
Pf apPOL inh: inactive; mHTT CaM bind: inactive

Results for O=C1c2ccccc2-c2c1cccc2C(=O)N1CCOCC1 ?
Pf apPOL inh: inactive; mHTT CaM bind: inactive

How did C[C@@]12CCC=C[C@H]1[C@H](c1ccc3ccccc3c1Br)N(Cc1ccccc1)C2=O do in these assays?
Pf apPOL inh: inactive; mHTT CaM bind: 94

How did COc1ccc(C2CC(c3ccc(F)cc3)=NN2C(=O)CN2CCCCC2)cc1 (stereo unspecified) do in these assays?
Pf apPOL inh: inactive; mHTT CaM bind: inactive

What do the screens show for `CCc1ccc(C(C)NC(=O)c2ccccn2)cc1` (stereo unspecified)?
Pf apPOL inh: inactive; mHTT CaM bind: inactive

How did Cc1c(N=Cc2cc([N+](=O)[O-])c(Cl)cc2Cl)c(=O)n(-c2ccccc2)n1C do in these assays?
Pf apPOL inh: inactive; mHTT CaM bind: inactive

What do the screens show for `COc1ccc(NC(=O)c2ccc(C)nc2C2CCN(C(=O)C(C)C)CC2)cc1`?
Pf apPOL inh: inactive; mHTT CaM bind: inactive

How did Cc1cc(C2CCCN2C(=O)c2cc(-c3cccs3)on2)on1 (stereo unspecified) do in these assays?
Pf apPOL inh: inactive; mHTT CaM bind: inactive

Results for COc1ccc(Br)cc1/C=C1/C(=O)N(c2ccccc2)N=C1C ?
Pf apPOL inh: inactive; mHTT CaM bind: inactive

Results for O=C(Nc1c2c(nn1-c1ccc(F)cc1)CSC2)c1ccco1 ?
Pf apPOL inh: inactive; mHTT CaM bind: 79.0

How did COCCN1C(=O)Cc2ccccc2C1C(=O)N1CCN(c2ccccc2Cl)CC1 (stereo unspecified) do in these assays?
Pf apPOL inh: inactive; mHTT CaM bind: inactive

Results for N=C1S/C(=C\c2ccc(Cl)cc2)C(=O)N1c1ccccc1F ?
Pf apPOL inh: inactive; mHTT CaM bind: inactive

What do the screens show for `OC(COCC12CC3CC(CC(C3)C1)C2)CN1CCCC1` (stereo unspecified)?
Pf apPOL inh: inactive; mHTT CaM bind: inactive

What do the screens show for `CC1(C)CC(=O)C2=C(C1)N=C1c3ccccc3C(=O)C1C2c1cccc(F)c1` (stereo unspecified)?
Pf apPOL inh: inactive; mHTT CaM bind: inactive

Results for CCN(Cc1ccccc1)S(=O)(=O)c1ccc(C(=O)Nc2nnc(C)o2)cc1 ?
Pf apPOL inh: inactive; mHTT CaM bind: 74

What do the screens show for `CCCCN1C(=O)CN(C2CCCCC2)C(=O)C1c1ccc(OC(C)C)c(OC)c1` (stereo unspecified)?
Pf apPOL inh: inactive; mHTT CaM bind: inactive

How did N#CC1=C(N)SC(N)=C(C#N)C1c1ccc(-c2ccccc2)cc1 do in these assays?
Pf apPOL inh: inactive; mHTT CaM bind: 51.5
